Measurements: PubChem BioAssay (NCI)
The panel holds about 83,000 compounds, 20% with a hit somewhere; the sample as a whole holds those more often.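 Method: cells in 96-well plates; compound added at one concentration; 48 h incubation; percent growth measured; values under 10 scored active.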 Calls of active or inactive are those of the source.

Assays:
Experiment in all cases: NCI-60 one-dose screen, 48 h (100 = growth as untreated, 0 = no growth, -100 = all killed)
Details in all cases: 10 µM unless noted
SK-MEL-2 melanoma = test system: SK-MEL-2 melanoma
EKVX NSCLC = test system: EKVX NSCLC
SN12C renal = test system: SN12C renal
UO-31 renal = test system: UO-31 renal
TK-10 renal = test system: TK-10 renal
ACHN renal = test system: ACHN renal
CAKI-1 renal = test system: CAKI-1 renal
A498 renal = test system: A498 renal
CCRF-CEM leukemia = test system: CCRF-CEM leukemia
MOLT-4 leukemia = test system: MOLT-4 leukemia
SR leukemia = test system: SR leukemia
OVCAR-8 ovarian = test system: OVCAR-8 ovarian
OVCAR-5 ovarian = test system: OVCAR-5 ovarian
OVCAR-4 ovarian = test system: OVCAR-4 ovarian
SK-OV-3 ovarian = test system: SK-OV-3 ovarian
OVCAR-3 ovarian = test system: OVCAR-3 ovarian
HS 578T breast = test system: HS 578T breast
NCI/ADR-RES ovarian = test system: NCI/ADR-RES ovarian

Measured: growth

CC/C=C\C[C@@H]1C/C=C2/C(=O)C=C[C@H]2C/C=C\CCCC(=O)O1
inactive: NCI/ADR-RES ovarian 10.9%
active: SK-MEL-2 melanoma -39.2% | EKVX NSCLC -25.1% | SN12C renal -28.8% | UO-31 renal -91.9% | TK-10 renal -42.5% | ACHN renal -86.2% | CAKI-1 renal 9.49% | A498 renal -88.4% | CCRF-CEM leukemia -28.7% | MOLT-4 leukemia -24.9% | SR leukemia -30.3% | OVCAR-8 ovarian 4.94% | OVCAR-5 ovarian -32.8% | OVCAR-4 ovarian 5.92% | SK-OV-3 ovarian -8.9% | OVCAR-3 ovarian -95.4% | HS 578T breast -1.47%

CCc1cccc2c3c(sc12)C(c1ccc(Cl)cc1)C(C#N)=C(N)O3 (stereo unspecified)
inactive: SK-MEL-2 melanoma 40.2% | EKVX NSCLC 48.2% | SN12C renal 38.3% | UO-31 renal 38.2% | TK-10 renal 69% | ACHN renal 33.7% | A498 renal 10.8% | MOLT-4 leukemia 12.2% | SR leukemia 13.6% | OVCAR-8 ovarian 29.4% | OVCAR-5 ovarian 24.6% | OVCAR-4 ovarian 75.2% | SK-OV-3 ovarian 58.3% | NCI/ADR-RES ovarian 19.2%
active: CAKI-1 renal 3.05% | CCRF-CEM leukemia 5.24% | OVCAR-3 ovarian 2.19% | HS 578T breast 4.92%

Cc1ccc2sc3c(NCCN)nc4ccccc4c3c(=O)c2c1
active: SR leukemia -13.4%
inactive: SK-MEL-2 melanoma 105% | EKVX NSCLC 88% | SN12C renal 69.3% | UO-31 renal 50.6% | TK-10 renal 96.2% | ACHN renal 66.4% | CAKI-1 renal 42.7% | A498 renal 61.6% | CCRF-CEM leukemia 32.8% | MOLT-4 leukemia 49% | OVCAR-8 ovarian 80.1% | OVCAR-5 ovarian 97% | OVCAR-4 ovarian 67% | SK-OV-3 ovarian 88.4% | OVCAR-3 ovarian 63% | HS 578T breast 85% | NCI/ADR-RES ovarian 80.5%

CCCCn1c(=O)c(-c2cc(-c3ccc(Cl)cc3)nc(-c3ccc(Cl)cc3)c2)cc2cc(Cl)ccc21
inactive: SK-MEL-2 melanoma 120% | EKVX NSCLC 105% | SN12C renal 91.2% | UO-31 renal 88.4% | TK-10 renal 107% | ACHN renal 107% | CAKI-1 renal 94.3% | A498 renal 123% | CCRF-CEM leukemia 104% | MOLT-4 leukemia 104% | SR leukemia 106% | OVCAR-8 ovarian 101% | OVCAR-5 ovarian 98.4% | OVCAR-4 ovarian 105% | SK-OV-3 ovarian 102% | OVCAR-3 ovarian 117% | HS 578T breast 108% | NCI/ADR-RES ovarian 109%

COC(=O)CCC/C=C\C[C@H]1C=CC(=O)/C1=C/C[C@@H](O)CCc1cccc(C(F)(F)F)c1
active: SK-MEL-2 melanoma -5.48% | EKVX NSCLC 6.52% | SN12C renal -36% | UO-31 renal -92.5% | TK-10 renal -3.59% | ACHN renal -87.2% | A498 renal -26.7% | CCRF-CEM leukemia -6% | MOLT-4 leukemia -14.2% | SR leukemia -15.3% | OVCAR-8 ovarian 8.44% | OVCAR-5 ovarian -26.6% | OVCAR-3 ovarian -62.5% | NCI/ADR-RES ovarian 9.64%
inactive: CAKI-1 renal 12.6% | OVCAR-4 ovarian 20% | SK-OV-3 ovarian 24.6% | HS 578T breast 32.3%

O=C(O)CCC/C=C\C[C@H]1C=CC(=O)/C1=C/C[C@@H](O)CCc1cccc(C(F)(F)F)c1
active: SK-MEL-2 melanoma -6.24% | SN12C renal -24.7% | UO-31 renal -88.4% | ACHN renal -70.3% | A498 renal -12% | CCRF-CEM leukemia 4.1% | MOLT-4 leukemia -8.07% | SR leukemia -7.7% | OVCAR-5 ovarian 8.7% | OVCAR-3 ovarian -36.1% | NCI/ADR-RES ovarian 5.22%
inactive: EKVX NSCLC 37.9% | TK-10 renal 11.1% | CAKI-1 renal 12.6% | OVCAR-8 ovarian 10.3% | OVCAR-4 ovarian 32.8% | SK-OV-3 ovarian 44.3% | HS 578T breast 37.6%

COc1ccc(-c2csc(NC(=O)N3CCN(c4cc5c(cc4F)c(=O)c(C(=O)O)cn5C4CC4)CC3)n2)cc1
inactive: EKVX NSCLC 23.1% | TK-10 renal 25.5% | CAKI-1 renal 29% | SR leukemia 15.4% | OVCAR-5 ovarian 25.5% | OVCAR-4 ovarian 18.4% | HS 578T breast 28.8% | NCI/ADR-RES ovarian 57.5%
active: SK-MEL-2 melanoma -20.4% | SN12C renal 5.86% | UO-31 renal 1.86% | ACHN renal 9.82% | A498 renal -15% | CCRF-CEM leukemia 7.96% | MOLT-4 leukemia 3.03% | OVCAR-8 ovarian 3.75% | SK-OV-3 ovarian -8.98% | OVCAR-3 ovarian -3.32%

COc1ccc(-c2nc(NCCO)[nH]c(=O)c2C#N)cc1
inactive: SK-MEL-2 melanoma 98.6% | EKVX NSCLC 110% | SN12C renal 95.9% | UO-31 renal 90.5% | TK-10 renal 99.7% | ACHN renal 96.5% | CAKI-1 renal 101% | A498 renal 113% | CCRF-CEM leukemia 102% | MOLT-4 leukemia 98.8% | SR leukemia 94.3% | OVCAR-8 ovarian 107% | OVCAR-5 ovarian 92.8% | OVCAR-4 ovarian 107% | SK-OV-3 ovarian 97.7% | OVCAR-3 ovarian 111% | HS 578T breast 106% | NCI/ADR-RES ovarian 98.1%

COC1=C(C)C(=O)c2c(c(CCCl)c3n2CCC3O)C1=O (stereo unspecified)
active: SK-MEL-2 melanoma -48.8% | SN12C renal 6.15% | UO-31 renal -60.4% | TK-10 renal -35.2% | ACHN renal -3.06% | A498 renal -79.9% | SR leukemia 7.38% | SK-OV-3 ovarian -9.52% | OVCAR-3 ovarian 0.645% | HS 578T breast -6.16% | NCI/ADR-RES ovarian 6.59%
inactive: EKVX NSCLC 13.6% | CAKI-1 renal 10.9% | CCRF-CEM leukemia 66.3% | MOLT-4 leukemia 74.6% | OVCAR-8 ovarian 12.1% | OVCAR-5 ovarian 10.4% | OVCAR-4 ovarian 79.1%

CCCCCCCNC(=O)CCCNc1ncnc2c1ncn2-c1cccc(C(C)O)c1 (stereo unspecified)
inactive: SK-MEL-2 melanoma 105% | EKVX NSCLC 76.4% | SN12C renal 91.4% | UO-31 renal 83.6% | TK-10 renal 97.5% | ACHN renal 89.6% | CAKI-1 renal 90.2% | A498 renal 123% | CCRF-CEM leukemia 18.4% | MOLT-4 leukemia 78.2% | SR leukemia 84.2% | OVCAR-8 ovarian 91.1% | OVCAR-5 ovarian 88.2% | OVCAR-4 ovarian 84.8% | SK-OV-3 ovarian 104% | OVCAR-3 ovarian 87.1% | HS 578T breast 97.4% | NCI/ADR-RES ovarian 95.8%

Clc1ccc2c(c1)N(CCCN1CCCC1)c1ccccc1S2
active: SR leukemia -30.1%
inactive: SK-MEL-2 melanoma 74% | EKVX NSCLC 51.6% | SN12C renal 15% | UO-31 renal 40.1% | TK-10 renal 82.9% | ACHN renal 45% | CAKI-1 renal 56% | A498 renal 36.6% | CCRF-CEM leukemia 36.3% | MOLT-4 leukemia 24.2% | OVCAR-8 ovarian 77.1% | OVCAR-5 ovarian 53.8% | OVCAR-4 ovarian 53.6% | SK-OV-3 ovarian 37.2% | OVCAR-3 ovarian 44% | HS 578T breast 42.6% | NCI/ADR-RES ovarian 35.8%

O=C1c2cccc3cccc(c23)C(=O)N1Nc1nc(N2CCOCC2)nc(N2CCN(c3ccccc3)CC2)n1
inactive: SK-MEL-2 melanoma 59.9% | EKVX NSCLC 50% | SN12C renal 64.8% | UO-31 renal 29.9% | TK-10 renal 96% | ACHN renal 41.2% | CAKI-1 renal 41.2% | CCRF-CEM leukemia 56.9% | MOLT-4 leukemia 42% | SR leukemia 23.7% | OVCAR-8 ovarian 71.6% | OVCAR-5 ovarian 83.8% | OVCAR-4 ovarian 79.9% | SK-OV-3 ovarian 54.8% | OVCAR-3 ovarian 11.2% | HS 578T breast 42.9% | NCI/ADR-RES ovarian 37.8%
active: A498 renal -3.12%

CSc1ccc2c(c1)c(CCN)c(C)n2Cc1ccc(Cl)c(Cl)c1
active: SK-MEL-2 melanoma -66.1% | EKVX NSCLC -86.7% | SN12C renal -80.2% | UO-31 renal -91% | TK-10 renal -80.4% | ACHN renal -85.5% | CAKI-1 renal -92.5% | A498 renal -91.8% | CCRF-CEM leukemia -56.2% | MOLT-4 leukemia -64.6% | SR leukemia -61.6% | OVCAR-8 ovarian -60.8% | OVCAR-5 ovarian -58.2% | OVCAR-4 ovarian -93.2% | SK-OV-3 ovarian -91.2% | OVCAR-3 ovarian -88.4% | HS 578T breast -39.2% | NCI/ADR-RES ovarian -87.8%

C=C(C)C1CCC2(C)OC2C1 (stereo unspecified)
inactive: SK-MEL-2 melanoma 111% | EKVX NSCLC 87.4% | SN12C renal 108% | UO-31 renal 115% | TK-10 renal 100% | ACHN renal 104% | CAKI-1 renal 81.2% | A498 renal 141% | CCRF-CEM leukemia 110% | MOLT-4 leukemia 90.7% | SR leukemia 116% | OVCAR-8 ovarian 113% | OVCAR-5 ovarian 102% | OVCAR-4 ovarian 94.6% | SK-OV-3 ovarian 116% | OVCAR-3 ovarian 123% | HS 578T breast 106% | NCI/ADR-RES ovarian 99.6%

CCOC(=O)C1=C(N)Oc2c(sc3c(CC)cccc23)C1c1ccc(F)cc1 (stereo unspecified)
inactive: SK-MEL-2 melanoma 52.1% | EKVX NSCLC 64.1% | SN12C renal 49.1% | UO-31 renal 36.2% | TK-10 renal 99.1% | ACHN renal 34.1% | CCRF-CEM leukemia 27.6% | MOLT-4 leukemia 64.2% | SR leukemia 27.2% | OVCAR-8 ovarian 45.2% | OVCAR-5 ovarian 56.2% | OVCAR-4 ovarian 58.7% | SK-OV-3 ovarian 50.6% | HS 578T breast 23.9% | NCI/ADR-RES ovarian 32.2%
active: CAKI-1 renal 4.96% | A498 renal -3.69% | OVCAR-3 ovarian -6.19%

CN(C)CCNc1nc2ccccc2c2c(=O)c3cc(F)ccc3sc12
active: MOLT-4 leukemia -3.39% | SR leukemia -23.5%
inactive: SK-MEL-2 melanoma 87.3% | EKVX NSCLC 67.7% | SN12C renal 50.8% | UO-31 renal 25.2% | TK-10 renal 55.4% | ACHN renal 21.4% | CAKI-1 renal 14% | A498 renal 17.6% | CCRF-CEM leukemia 24.4% | OVCAR-8 ovarian 40.2% | OVCAR-5 ovarian 76.9% | OVCAR-4 ovarian 29.9% | SK-OV-3 ovarian 77.1% | OVCAR-3 ovarian 38.1% | HS 578T breast 47.8% | NCI/ADR-RES ovarian 38.3%

CCCCC[C@H](O)C/C=C1/C(=O)C=C[C@@H]1C/C=C\CCCC(=O)OC
inactive: SK-MEL-2 melanoma 89.2% | EKVX NSCLC 103% | SN12C renal 11.5% | UO-31 renal 81.5% | TK-10 renal 82.3% | ACHN renal 75.9% | CAKI-1 renal 60.5% | A498 renal 97.5% | MOLT-4 leukemia 20.2% | OVCAR-8 ovarian 13.8% | OVCAR-5 ovarian 129% | OVCAR-4 ovarian 83.9% | SK-OV-3 ovarian 118% | OVCAR-3 ovarian 11.6% | HS 578T breast 88% | NCI/ADR-RES ovarian 18.7%
active: CCRF-CEM leukemia 2.62% | SR leukemia 0.159%
